# Measurements from PubChem BioAssay.
# Where “and” joins values, the source holds several entries; their conditions need not be identical. Identical values can stand only once. Records with an inconclusive call do not appear. Calls of active or inactive are those of the source. Rule as the data show it, unless noted: active = inhibition above about 80%; inactive = the rest.
# What was measured:
# [1] = selective SMN2 exon splicing luciferase activators – cell-based, SMN2/SMN1 luciferase reporters (AID 1598; call rule not given here); settings: SMN2 vs SMN1 luciferase splicing reporter cells, at 10 µM; SMN1 luciferase ratio: measured here: SMN1 luciferase reporter average; SMN2 luciferase ratio: measured here: SMN2 luciferase reporter average, stronger effect = higher value; SMN2/SMN1 luciferase ratio: stronger effect = higher value
# [2] = growth inhibition, single agent and combos, cell-based, chromothripsis tumors, cisplatin or BGB combos (AID 1671450); settings: HDN33 neuroblastoma cells, stronger effect = higher value;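 also: cells exposed to compound for four days; 0% = vehicle DMSO and 100% = cell killing by high DMSO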
# [3] = growth inhibition, single agents and combos, LFS_MB_1R, cell-based, cisplatin or BGB combos, synergistic combos for chromothripsis tumors (AID 1671452); settings: LFS_MB_1R medulloblastoma cells, stronger effect = higher value;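 also: cells exposed for 96 hours before readout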
# [4] = growth inhibition, single agents and combos, HTB85, cell-based, BGB or cisplatin IC20 combos, synergistic combos for chromothripsis tumors (AID 1671453); settings: HTB85 osteosarcoma cells, drug combinations, stronger effect = higher value;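 also: cells exposed for 96 hours before readout; 0% = vehicle DMSO and 100% = high DMSO killing control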
# [5] = growth inhibition, single agents and combos, CRL2098, cell-based, BGB or cisplatin IC20 combos, synergistic combos for chromothripsis tumors (AID 1671454); settings: CRL2098 osteosarcoma cells, drug combinations, stronger effect = higher value;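 also: cells exposed for 96 h before readout; 0% = vehicle DMSO and 100% = killing by high DMSO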
# [6] = growth inhibition, single agents and combos, HD-MB03, cell-based, BGB or cisplatin IC20 combos, synergistic combos for chromothripsis tumors (AID 1671455; in the data active = inhibition above about 83%;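 also: 0% = vehicle DMSO and 100% = high DMSO as cytotoxic control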); settings: HD-MB03 medulloblastoma cells, stronger effect = higher value
# [7] = growth inhibition, single agents and combos, UWB1.289, cell-based, BGB or cisplatin combos, synergistic combos for chromothripsis tumors (AID 1671456); settings: UWB1.289 ovarian carcinoma cells, stronger effect = higher value;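 also: cells exposed to compound for four days; 0% = vehicle DMSO and 100% = killing by high DMSO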
# [8] = growth inhibition, single agents and combos, LFS_MB_2R, cell-based, cisplatin combos, synergistic combos for chromothripsis tumors (AID 1671457); settings: LFS_MB_2R medulloblastoma cells, stronger effect = higher value;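 also: cells exposed to compound for four days before readout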
# [9] = growth inhibition, MDA-MB-436, cell-based, BGB or cisplatin combos, synergistic combos for chromothripsis tumors (AID 1671458; call rule not given here;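 also: cells exposed for 96 hours; 0% = vehicle DMSO and 100% = killing by high DMSO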); settings: MDA-MB-436 breast carcinoma growth inhibition, drug combinations, stronger effect = higher value
# [10] = UWB1.289_BRCA1 ovarian cancer growth, cell-based, BGB or cisplatin combinations (AID 1671459); settings: UWB1.289 BRCA1 ovarian carcinoma, drug combinations, stronger effect = higher value
# [11] = drug combination toxicity in non-malignant astrocytes – cell-based, BGB or cisplatin IC20 combos, cytotoxicity control for chromothriptic childhood tumor combination screen (AID 1671460); settings: Human astrocytes, viability inhibition, drug combinations, at 0.5 µM, stronger effect = higher value;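 also: cells exposed to compounds for 96 hours before viability readout; 0% = vehicle and 100% = killing control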
# [12] = BT084 cell growth, single and combined drugs, ICGC_MB145, cisplatin and BGB IC40 combos (AID 1671461); settings: BT084 medulloblastoma cells, drug combinations, stronger effect = higher value;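 also: cells exposed to drugs for 96 hours; 0% = vehicle DMSO and 100% = high DMSO full killing control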
# [13] = RCMB18 cell growth, single agent and combined, cisplatin and BGB IC40 combos (AID 1671462); settings: RCMB18 medulloblastoma cells, stronger effect = higher value;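 also: cells exposed to compound for four days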
# [14] = CRL1545 cell growth, single agent and combined, cisplatin and BGB IC20 combos (AID 1671464); settings: CRL1545 osteosarcoma cells, stronger effect = higher value;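 also: cells exposed to compound for 96 hours before readout; 0% = vehicle DMSO and 100% = high DMSO killing control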
# [15] = chitosan synthesis blockers in C. neoformans – flow cytometry, Cibacron Brilliant Red staining (AID 1347148; call rule not given here;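 also: compound exposure lasted three days at 37 degrees C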); settings: Cryptococcus neoformans chitosan, stronger effect = lower value; at 99.1 µM unless noted
# [16] = rescue of PC12 cells from polyQ htt toxicity – LDH release (AID 1610); settings: PC12 mutant huntingtin toxicity, final LDH at 4 uM, stronger effect = lower value
# [17] = glutamate excitotoxicity neuroprotectants – cell-based, TUNEL DNA degradation staining, MNGlu (AID 1594; call rule not given here); settings: motor neurons, glutamate-induced death, at 1 µM, stronger effect = higher value
# [18] = measured here: with BGB IC20 combination, at 0.5 µM
# [19] = measured here: with cisplatin IC20 combination, at 0.5 µM
# [20] = measured here: combination with cisplatin, at 0.5 µM
# [21] = measured here: combination with cisplatin, at 5 µM
compound,measurement,setting,value
CO[C@@]1(NC(=O)Cc2cccs2)C(=O)N2C(C(=O)O)=C(COC(N)=O)CS[C@@H]21,SMN1 luciferase ratio,[1],1.2
same,SMN2/SMN1 luciferase ratio,[1],1.24 (active)
same,SMN2 luciferase ratio,[1],1.48
CCn1cc(C(=O)O)c(=O)c2cc(F)c(N3CCN(C)CC3)cc21,inhibition,"[2]; BGB combo, at 5 µM",-18.6% and 9.99%
same,inhibition,[2]; at 0.5 µM,-25.3% (inactive) and 3.48% (inactive)
same,inhibition,"[2]; cisplatin combo, at 5 µM",-42% and 24.3%
same,inhibition,[2]; [18],-16.6% and 0.157%
same,inhibition,[2]; [19],-28.5% and 3.55%
same,inhibition,"[2]; single agent, at 5 µM",-19.9% and 6.42%
same,inhibition,[3]; at 0.5 µM,-35.2% (inactive) and -9.17% (inactive)
same,inhibition,"[3]; measured here: combination with BGB IC40, at 0.05 µM",-12.2% and -6.93%
same,inhibition,[3]; [20],-66.1% and -0.499%
same,inhibition,[3]; [21],-52.8% and 11.3%
same,inhibition,[4]; at 0.5 µM,-24.6% (inactive) and 0.8% (inactive)
same,inhibition,"[4]; measured here: with BGB IC20, at 0.5 µM",-39.2% and 13.3%
same,inhibition,"[4]; measured here: with BGB IC20, at 5 µM",-22.1% and 10.1%
same,inhibition,"[4]; measured here: with cisplatin IC20, at 0.5 µM",-19.7% and -20.6%
same,inhibition,"[4]; measured here: with cisplatin IC20, at 5 µM",-28.4% and -20.4%
same,inhibition,"[4]; single agent, at 5 µM",-27.1% and 2.1%
same,inhibition,[5]; at 0.5 µM,-41.2% (inactive) and 7.78% (inactive)
same,inhibition,"[5]; measured here: combination with BGB at IC20, at 0.5 µM",-48.5% and 10.5%
same,inhibition,"[5]; measured here: combination with cisplatin at IC20, at 0.5 µM",-57.7% and 40.3%
same,inhibition,[6]; at 0.5 µM,-16.4% (inactive) and 1.14% (inactive)
same,inhibition,"[6]; measured here: combo with BGB at IC20, at 0.5 µM",-17.4% and 6.49%
same,inhibition,"[6]; measured here: combo with cisplatin at IC20, at 0.5 µM",-24.9% and -8.23%
same,inhibition,[7]; at 0.5 µM,-8.81% (inactive) and 8.67% (inactive)
same,inhibition,"[7]; measured here: inhibition with BGB combination, at 0.05 µM",-24.8% and -1.17%
same,inhibition,"[7]; measured here: inhibition with cisplatin combination, at 0.05 µM",-21.6% and 2.48%
same,inhibition,[8]; at 0.5 µM,-5.46% (inactive) and 1.79% (inactive)
same,inhibition,[8]; [20],3.08% and 3.79%
same,inhibition,[8]; [21],-14.9% and -26.1%
same,inhibition,[9]; at 0.5 µM,-8.42% (inactive) and -1.21% (inactive)
same,inhibition,"[9]; measured here: BGB combination, at 0.5 µM",-5.87% and 9.12%
same,inhibition,"[9]; measured here: BGB combination, at 5 µM",-7.49% and 1.82%
same,inhibition,"[9]; measured here: cisplatin combination, at 0.5 µM",-16.3% and -4.65%
same,inhibition,"[9]; measured here: cisplatin combination, at 5 µM",-9.37% and -6.1%
same,inhibition,"[10]; BGB combination, concentration series, at 5 µM",-6.71% and 0.813%
same,inhibition,[10]; at 0.5 µM,-17.9% (inactive) and 5.05% (inactive)
same,inhibition,"[10]; cisplatin combination, concentration series, at 5 µM",-12.6% and 1.69%
same,inhibition,[11],-3.63% (inactive) and -0.44% (inactive)
same,inhibition,[11]; measured here: combo with BGB IC20,1.4% and 4.59%
same,inhibition,[11]; measured here: combo with cisplatin IC20,-18.3% and 1.72%
same,inhibition,[12]; at 0.5 µM,-1.86% (inactive) and 3.84% (inactive)
same,inhibition,"[12]; cisplatin combination, at 0.5 µM",-11.9% and -2.51%
same,inhibition,"[12]; cisplatin combination, at 5 µM",-69% and 6.95%
same,inhibition,"[12]; measured here: BGB IC40 combination 0.05 uM, at 0.05 µM",-0.823% and 30.3%
same,inhibition,"[12]; single agent, at 5 µM",-6.24% and -12.7%
same,inhibition,[13]; at 0.5 µM,-15.3% (inactive) and 13.4% (inactive)
same,inhibition,"[13]; cisplatin combo, at 5 µM",-13.1% and 21.2%
same,inhibition,"[13]; measured here: BGB IC40 combination, at 0.05 µM",11.2% and 6.78%
same,inhibition,[13]; [20],-34.9% and 34.7%
same,inhibition,"[13]; single agent, at 5 µM",-30.4% and 4.8%
same,inhibition,[14]; at 0.5 µM,-40.9% (inactive) and -9.39% (inactive)
same,inhibition,[14]; [18],-21.3% and -8%
same,inhibition,[14]; [19],-50.7% and -12.6%
same,inhibition,"[14]; single agent, at 0.05 µM",3.45% and -1.09%
same,inhibition,"[14]; single agent, at 5 µM",-27.1% and 1.32%
CCN(CC)CCNC(=O)c1ccc(N)cc1,fold fluorescence,[15],4.18 [at 212.5 µM] (inactive)
CCCCNC(=O)NS(=O)(=O)c1ccc(C)cc1,fold fluorescence,[15],3.24 [at 184.9 µM] (inactive)
OCCN1CCN(CCCN2c3ccccc3Sc3ccc(Cl)cc32)CC1,normalised LDH release,[16],0.608
CC(N=C(NC#N)Nc1ccncc1)C(C)(C)C (stereo not drawn),fold fluorescence,[15],3.41 [at 203.8 µM] (inactive)
Cc1ccc(S(=O)(=O)NC(=O)NN2CCCCCC2)cc1,fold fluorescence,[15],4.87 [at 160.6 µM] (inactive)
O=C(CCCN1CC=C(n2c(=O)[nH]c3ccccc32)CC1)c1ccc(F)cc1,protection,[17],35% (active)
